Active and inactive are the calls of the source. How the source made its calls: active means hit-call score of the fitted dose curve at least 0.9, where 1 is the maximum; inactive means score below 0.9.
What follows are compounds tested on catalase (CAT), CAT (gene 847) (assay: LTEA_HepaRG_CAT: Life Technologies and Expression Analysis (LTEA) Assay for catalase (CAT) using HepaRG (AID 2283452)). Conditions: mRNA level, 48 h; actives raise or lower the signal.
In short: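 Differentiated HepaRG cells in serum-free induction medium were dosed 48 h in duplicate, eight half-log concentrations from 100 uM in 0.5% DMSO. Transcript measured by TaqMan qRT-PCR, normalised to ACTB/GAPDH/POLR2A, fitted bidirectionally against DMSO.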

SMILES | outcome | AC50
CCCCCCCCO | inactive | –
CC(=O)c1ccc2c(c1)[C@H](NC(=O)c1ccc(F)cc1)[C@@H](O)C(C)(C)O2 | inactive | –
CC1(C)C(=O)N(Br)C(=O)N1Br | inactive | –
CCNc1ccccc1 | inactive | –
COc1ccc(/C=C/S(=O)(=O)NC(=O)c2ccc(C)cc2Cl)cc1 | inactive | –
CC(C)CCO | inactive | –
O=C(O)CCN(C1(C(=O)NO)CCCC1)S(=O)(=O)c1ccc(Oc2ccc(F)cc2)cc1 | inactive | –
C=CC(=C)CCC=C(C)C | inactive | –
CC(O)CN(CCN(CC(C)O)CC(C)O)CC(C)O (centres undefined) | inactive | –
CCCN(C1CCN(C(=O)C2CCNCC2)CC1)[C@@H]1CCc2ccc(OC)cc2C1 | – | 50.1 µM (active)
CCc1cc(SCc2sc(-c3ccc(C(F)(F)F)cc3)nc2CN2CCN(c3ccc(OC)cc3)CC2)ccc1OCC(=O)O | – | 93.7 µM (active)
CCOc1cccc(-n2cc(C(=O)N3CCN(c4cc(C(=O)O)c5ccccc5c4)CC3)nc2-c2ccc(C)cc2)c1 | – | 31.6 µM (active)
O=C(O)CC(O)C(=O)O (centres undefined) | inactive | –
O=C(O)c1cc(N=Nc2ccc(S(=O)(=O)Nc3ccccn3)cc2)ccc1O | inactive | –
C[C@](N)(Cc1ccc(O)c(O)c1)C(=O)O | inactive | –
On1ccccc1=S | inactive | –
Cn1c(=O)c2c(ncn2C)n(C)c1=O | inactive | –
O=C(OC[C@H]1O[C@@H](OC(=O)c2cc(O)c(O)c(OC(=O)c3cc(O)c(O)c(O)c3)c2)[C@H](OC(=O)c2cc(O)c(O)c(OC(=O)c3cc(O)c(O)c(O)c3)c2)[C@@H](OC(=O)c2cc(O)c(O)c(OC(=O)c3cc(O)c(O)c(O)c3)c2)[C@@H]1OC(=O)c1cc(O)c(O)c(OC(=O)c2cc(O)c(O)c(O)c2)c1)c1cc(O)c(O)c(OC(=O)c2cc(O)c(O)c(O)c2)c1 | – | 15.2 µM (active)
CCCCCCc1ccc(O)cc1O | inactive | –
Nc1nc2ncc(CNc3ccc(C(=O)N[C@@H](CCC(=O)O)C(=O)O)cc3)nc2c(=O)[nH]1 | inactive | –
CC(C)CC(C)(O)C#CC(C)(O)CC(C)C (centres undefined) | inactive | –
CCOC(=O)COc1ccc2c(c1)CC(NCC(O)c1cccc(Cl)c1)CC2 (centres undefined) | inactive | –
CC1=CC(=O)CC(C)(C)C1 | inactive | –
CC[C@H]1OC(=O)[C@H](C)[C@@H](O[C@H]2C[C@@](C)(OC)[C@@H](O)[C@H](C)O2)[C@H](C)[C@@H](O[C@@H]2O[C@H](C)C[C@H](N(C)C)[C@H]2O)[C@](C)(O)C[C@@H](C)C(=O)[C@H](C)[C@@H](O)[C@]1(C)O | inactive | –
CCOC(=O)c1ccc(C2CCC(NC[C@H](O)COc3ccc(O)c(NS(C)(=O)=O)c3)CC2)cc1 (some centres undefined) | inactive | –
Cc1ccc(C)c(O)c1 | inactive | –
COc1ccc2sc(C(=O)Nc3nnn[nH]3)c(OC(C)C)c2c1 | – | 81.3 µM (active)
CCOCCO | inactive | –
CC(=O)OC[C@H]1O[C@@](COC(C)=O)(O[C@H]2O[C@H](COC(C)=O)[C@@H](OC(C)=O)[C@H](OC(C)=O)[C@H]2OC(C)=O)[C@@H](OC(C)=O)[C@@H]1OC(C)=O | inactive | –

Source: PubChem BioAssay (EPA / NIEHS)
